According to PubChem BioAssay (NCATS):
Records with an inconclusive call do not appear. Calls of active or inactive are those of the source. Unless noted, calls follow the shape of the dose curve; as a rule, active = well fitted curve in the direction sought with a large enough effect; inconclusive = small, poorly fitted or top-dose-only effect, or another doubt; inactive = no such curve, though single readings can be large; an effect the other way counts as inactive or inconclusive.

Tests used:
[1] = target: Lysosomal acid glucosylceramidase (Homo sapiens) (UniProt P04062); test: Glucocerebrosidase-p2 (AID 348; in the data active = potency below about 10 µM; also: potency is read from the fitted curve at half-maximal effect); details: purified GBA, blue fluorogenic substrate, 40 min
Lysosomal acid glucosylceramidase (Homo sapiens), sequence (P04062 whole entry, looked up): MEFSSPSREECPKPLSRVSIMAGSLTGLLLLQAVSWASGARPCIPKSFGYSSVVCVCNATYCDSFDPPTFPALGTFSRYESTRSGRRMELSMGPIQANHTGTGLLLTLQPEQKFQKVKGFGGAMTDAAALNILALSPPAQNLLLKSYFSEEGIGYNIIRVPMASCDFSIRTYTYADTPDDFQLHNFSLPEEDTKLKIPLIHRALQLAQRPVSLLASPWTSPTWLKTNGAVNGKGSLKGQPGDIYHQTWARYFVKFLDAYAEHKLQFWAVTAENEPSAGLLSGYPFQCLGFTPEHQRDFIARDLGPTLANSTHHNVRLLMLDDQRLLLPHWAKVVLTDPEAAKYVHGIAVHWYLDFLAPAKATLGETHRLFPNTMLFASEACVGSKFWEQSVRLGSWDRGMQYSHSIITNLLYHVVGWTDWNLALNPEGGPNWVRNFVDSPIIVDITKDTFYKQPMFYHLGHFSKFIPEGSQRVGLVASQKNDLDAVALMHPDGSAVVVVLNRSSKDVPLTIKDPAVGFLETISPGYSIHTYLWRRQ
Procedure, shortened: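 Normal human glucocerebrosidase (0.2 nM) with blue fluorogenic substrate (80 uM final) in citrate/phosphate pH 5.9 with 10mM sodium taurocholate, 0.01% tween-20; 40 min RT, NaOH/glycine stop; fluorescence Ex 365/Em 440; AC50 from a titration from 0.6 nM upwards.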

[2] = AP1 Signaling Pathway (AID 357; active = well fitted curve in either direction with a large enough effect, not every such curve was filed as active;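 also: ME-180 reporter cells stimulated with EGF at its EC50 level; % is scaled to controls: 0 for no effect and ±100 for the full control effect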); details: ME-180 AP-1-bla reporter, EGF-induced, beta-lactamase ratio, 5 h; at 7.69 µM (top of the series) unless noted
Procedure, shortened: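 Cells are seeded overnight, exposed to compound titrations and an EC50 level of EGF for 5 hours at 37 °C, then loaded with CCF4 dye for 2.5 hours. Beta-lactamase activity under the AP-1 element is read as a blue/green ratio.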

[3] = target: Cytochrome P450 1A2 (Homo sapiens) (UniProt P05177); test: p450-cyp1a2 (AID 410; calls by dose curve; also: potency is read from the fitted curve at half-maximal effect;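 as to activity change, negative = inhibition: -100% = full effect of reference inhibitor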); details: recombinant CYP1A2, luciferin-ME demethylation, luminescence; series mostly up to 57 µM
Cytochrome P450 1A2 (Homo sapiens), sequence (P05177 whole entry, looked up): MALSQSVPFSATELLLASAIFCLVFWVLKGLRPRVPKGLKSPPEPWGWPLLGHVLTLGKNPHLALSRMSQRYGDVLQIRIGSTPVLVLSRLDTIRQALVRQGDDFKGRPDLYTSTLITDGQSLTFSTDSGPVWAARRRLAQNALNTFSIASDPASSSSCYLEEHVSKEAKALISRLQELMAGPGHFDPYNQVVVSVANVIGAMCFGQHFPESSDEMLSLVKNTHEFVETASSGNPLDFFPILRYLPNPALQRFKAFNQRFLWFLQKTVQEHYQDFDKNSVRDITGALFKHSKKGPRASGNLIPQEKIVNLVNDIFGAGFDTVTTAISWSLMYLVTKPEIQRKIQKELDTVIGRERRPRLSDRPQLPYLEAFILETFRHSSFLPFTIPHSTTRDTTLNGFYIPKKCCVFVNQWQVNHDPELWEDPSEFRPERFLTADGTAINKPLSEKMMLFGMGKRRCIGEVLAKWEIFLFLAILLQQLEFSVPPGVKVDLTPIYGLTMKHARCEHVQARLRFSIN
Procedure, shortened: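 O-Demethylation of luciferin 6' methyl ether by human CYP1A2 is monitored as luciferase luminescence. Substrate sits at Km (100uM); enzyme is 20nM. Values are scaled to 57 uM furafylline as maximal inhibition.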

[4] = NFAT Signaling Pathway (AID 444; active = well fitted curve in either direction with a large enough effect, not every such curve was filed as active;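 also: carbachol stimulus at about its EC50 of 1 µM final; % is scaled to controls: 0 for no effect and ±100 for the full control effect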); details: Jurkat NFAT-bla M1, carbachol, beta-lactamase ratio, 5 h; at 7.69 µM (top of the series) unless noted
Procedure, shortened: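 Jurkat cells with NFAT-driven β-lactamase reporter and co-expressed M1 receptor, stimulated with carbachol (final 1 uM, ~EC50), compound titration, 5 h at 37 °C. CCF4 loaded 1 h at RT; 460/530 nm ratio gave %activity and AC50.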

[5] = Stat Signaling Pathway (AID 446; active = well fitted curve in either direction with a large enough effect, not every such curve was filed as active;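 also: ME-180 cervical cancer cells given 40 pM IL-6 alongside compound; SIE-controlled beta-lactamase reporter measured as 460/530 nm FRET emission ratio; % is scaled to controls: 0 for no effect and ±100 for the full control effect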); details: ME-180 SIE beta-lactamase reporter, IL-6 stimulated, 5 h; at 7.69 µM (top of the series) unless noted
Procedure, shortened: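 Overnight-plated ME-180 cells bearing a STAT Inducible Element beta-lactamase reporter; 5 h co-exposure to compound and 40 pM IL-6; values normalized to 300 pM IL-6 and 125 nM JAK inhibitor controls.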

[6] = target: Glucocorticoid receptor (Homo sapiens) (UniProt P04150); test: GR-GFP Redistribution (AID 450;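 active = compounds whose dose series gives a full or clear partial fitted curve of increased nuclear translocation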; also: potency is read from the fitted curve at half-maximal effect); details: U2OS GR-GFP nuclear translocation, laser cytometry, 2 h
Glucocorticoid receptor (Homo sapiens), sequence (P04150 whole entry, looked up, the tested form may be a part): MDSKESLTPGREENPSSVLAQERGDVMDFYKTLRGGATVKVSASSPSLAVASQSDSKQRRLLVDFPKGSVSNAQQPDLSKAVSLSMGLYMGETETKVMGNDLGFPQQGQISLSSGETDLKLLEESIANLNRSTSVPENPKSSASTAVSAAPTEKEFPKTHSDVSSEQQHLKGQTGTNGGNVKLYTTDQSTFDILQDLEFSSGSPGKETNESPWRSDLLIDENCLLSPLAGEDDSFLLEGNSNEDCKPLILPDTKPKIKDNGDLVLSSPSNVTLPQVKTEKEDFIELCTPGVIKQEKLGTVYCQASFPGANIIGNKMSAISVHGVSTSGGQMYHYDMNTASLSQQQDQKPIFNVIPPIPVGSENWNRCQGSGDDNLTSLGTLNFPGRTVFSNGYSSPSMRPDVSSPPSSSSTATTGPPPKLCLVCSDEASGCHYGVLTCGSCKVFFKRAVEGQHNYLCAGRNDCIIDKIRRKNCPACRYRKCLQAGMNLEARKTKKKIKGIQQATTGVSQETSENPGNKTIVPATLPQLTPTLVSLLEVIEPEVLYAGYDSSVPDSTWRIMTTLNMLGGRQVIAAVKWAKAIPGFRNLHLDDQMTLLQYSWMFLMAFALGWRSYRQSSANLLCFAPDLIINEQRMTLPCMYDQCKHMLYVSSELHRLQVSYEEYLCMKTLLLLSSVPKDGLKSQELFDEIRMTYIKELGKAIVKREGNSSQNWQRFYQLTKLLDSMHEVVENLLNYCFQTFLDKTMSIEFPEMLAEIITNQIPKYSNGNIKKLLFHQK

[7] = target: Glucocorticoid receptor (Homo sapiens) (UniProt P04150); test: GR-EFC Redistribution (AID 451; calls by dose curve; also: potency is read from the fitted curve at half-maximal effect); details: CHO-K1 GR-EFC translocation, beta-gal luminescence, 2 h
Procedure, shortened: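 CHO-K1 cells expressing nuclear EA and GR-ED fragments of b-gal; compounds titrated up to 46 uM final, 2 h at 37 C. GR nuclear translocation read as complemented b-gal luminescence after 1 h RT detection.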

[8] = target: Mitogen-activated protein kinase 10 (Mus musculus) (UniProt Q61831); test: JNK3 AlphaScreen Assay (AID 530; active = well fitted curve in either direction with a large enough effect, not every such curve was filed as active;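 also: kinase came from lysate of stimulated human HepG2 cells; signal reports phosphorylation of biotinylated GST-cJun 1-79 at Ser73 with 10 µM ATP; % is scaled to controls: 0 for no effect and ±100 for the full control effect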); details: JNK3 lysate, c-Jun phosphorylation; series mostly up to 57.1 µM
Procedure, shortened: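 Activity was read by AlphaScreen after JNK3-containing HepG2 lysate (cytokine pre-activated) phosphorylated biotinylated GST-cJun with 10 uM ATP at room temperature. Phospho-Ser73 cJun antibody with Protein-A acceptor beads provided detection.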

[9] = target: Cytochrome P450 3A4 (Homo sapiens) (UniProt P08684); test: qHTS Assay for Activators of Cytochrome P450 3A4 (AID 885); details: recombinant CYP3A4, Luciferin-PPXE luminescence, 60 min; series mostly up to 57.1 µM; also: nearly all actives have a fitted effect of over 65% in size
Cytochrome P450 3A4 (Homo sapiens), sequence (P08684 whole entry, looked up): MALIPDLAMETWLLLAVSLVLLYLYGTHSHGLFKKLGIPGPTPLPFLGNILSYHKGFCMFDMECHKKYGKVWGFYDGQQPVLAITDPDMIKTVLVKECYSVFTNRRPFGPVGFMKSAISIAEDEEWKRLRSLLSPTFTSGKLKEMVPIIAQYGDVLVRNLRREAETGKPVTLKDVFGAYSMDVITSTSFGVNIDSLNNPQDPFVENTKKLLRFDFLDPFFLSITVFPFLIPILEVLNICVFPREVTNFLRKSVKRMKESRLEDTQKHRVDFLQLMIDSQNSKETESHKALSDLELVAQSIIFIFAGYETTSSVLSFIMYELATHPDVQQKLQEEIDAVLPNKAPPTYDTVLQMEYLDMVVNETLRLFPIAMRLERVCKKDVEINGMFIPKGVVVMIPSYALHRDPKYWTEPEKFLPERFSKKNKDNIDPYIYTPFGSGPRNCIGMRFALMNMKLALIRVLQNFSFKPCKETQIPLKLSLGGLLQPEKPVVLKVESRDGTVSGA
Procedure, shortened: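 Using 20nM recombinant human CYP3A4 in potassium phosphate (200mM), substrate Luciferin-PPXE at 25uM, luminescent luciferin detection followed a 60-min RT NADPH reaction; data scaled to 57 uM ketoconazole.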

[10] = Counterscreen qHTS for small molecule stabilizers of the endoplasmic reticulum resident proteome: GLuc-NoTag assay (AID 1508627); details: Gaussia luciferase NoTag secretion counterscreen, luminescence, thapsigargin 100 nM for final 4 h; series mostly up to 76.4 µM;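 also: 0% = thapsigargin alone and -100% = DMSO vehicle control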
Procedure, shortened: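 Counterscreen line: SH-SY5Y-GLuc-NoTag. Seed, 5 h; compound, 19 h; thapsigargin 100 nM, 4 h; 37C/5% CO2. Readout: secreted GLuc luminescence, coelenterazine 0.07x final, no lysis.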

[11] = Confirmatory qHTS for small molecule stabilizers of the endoplasmic reticulum resident proteome: Secreted ER Calcium Modulated Protein (SERCaMP) assay (AID 1508628); details: SERCaMP secreted luciferase ER calcium/proteostasis reporter; series mostly up to 76.3 µM; also: nearly all actives have a fitted effect of over 40% in size; also: potency is read from the fitted curve at half-maximal effect
Procedure, shortened: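 Reporter secretion upon ER calcium depletion (100 nM thapsigargin, 4 h, 37C) is measured as medium luminescence with coelenterazine, after 16 h compound pretreatment of SH-SY5Y-GLuc-SERCaMP cells; primary at three concentrations up to 38.3 uM, follow-up at 11 (up to 76.6 uM).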

[12] = target: Rap guanine nucleotide exchange factor 3 (Homo sapiens) (UniProt O95398); test: Confirmatory qHTS for antagonist of cAMP-regulated guanine nucleotide exchange factor 3 (EPAC1) (AID 1645880); details: EPAC1 Rap1B-BODIPY-GDP exchange, fluorescence; series mostly up to 115 µM;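 also: plate controls were DMSO only for no effect and full effect of the ATA control for full effect; nearly all actives have a fitted effect of over 55% in size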
Rap guanine nucleotide exchange factor 3 (Homo sapiens), sequence (O95398 whole entry, looked up): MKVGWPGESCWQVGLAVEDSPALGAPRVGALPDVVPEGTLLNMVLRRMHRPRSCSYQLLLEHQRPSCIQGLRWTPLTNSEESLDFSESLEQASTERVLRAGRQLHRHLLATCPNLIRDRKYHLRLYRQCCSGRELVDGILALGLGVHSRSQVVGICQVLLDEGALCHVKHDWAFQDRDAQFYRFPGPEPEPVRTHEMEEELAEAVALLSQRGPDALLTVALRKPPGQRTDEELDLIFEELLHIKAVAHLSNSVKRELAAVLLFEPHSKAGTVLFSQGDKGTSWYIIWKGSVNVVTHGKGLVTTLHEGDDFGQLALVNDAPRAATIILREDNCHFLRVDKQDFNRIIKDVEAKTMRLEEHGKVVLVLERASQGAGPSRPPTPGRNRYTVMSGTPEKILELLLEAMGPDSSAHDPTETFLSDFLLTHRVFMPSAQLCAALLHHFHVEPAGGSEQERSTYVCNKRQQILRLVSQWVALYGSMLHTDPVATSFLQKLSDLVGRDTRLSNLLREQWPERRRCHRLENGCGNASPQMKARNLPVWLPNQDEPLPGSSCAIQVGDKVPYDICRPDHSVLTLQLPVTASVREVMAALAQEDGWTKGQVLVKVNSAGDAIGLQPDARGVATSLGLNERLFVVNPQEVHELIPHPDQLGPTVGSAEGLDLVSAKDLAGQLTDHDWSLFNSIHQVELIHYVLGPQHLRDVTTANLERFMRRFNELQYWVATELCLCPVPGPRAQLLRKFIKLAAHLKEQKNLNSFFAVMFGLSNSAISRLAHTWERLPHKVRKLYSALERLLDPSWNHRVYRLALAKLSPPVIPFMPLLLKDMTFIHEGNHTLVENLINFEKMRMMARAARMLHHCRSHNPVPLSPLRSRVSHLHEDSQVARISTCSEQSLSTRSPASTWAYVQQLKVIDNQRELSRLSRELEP
Procedure, shortened: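 Released BODIPY-GDP fluoresces less than Rap1-bound BODIPY-GDP; the signal is followed at 480/540 nm at 5-min intervals over 30 min, after 5 min at room temperature. Reactions contain 100 nM EPAC1, 250 nM RAP1B-BODIPY-GDP and 50 uM GDP; results are normalized to ATA and DMSO.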

[13] = target: Rap guanine nucleotide exchange factor 3 (Homo sapiens) (UniProt O95398); test: Confirmatory qHTS for agonist of cAMP-regulated guanine nucleotide exchange factor 3 (EPAC1) (AID 1645881); details: EPAC1 Rap1B BODIPY-GDP exchange fluorescence, 100% = cAMP control response; series mostly up to 154 µM;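 also: EPAC1 catalysed release of BODIPY-GDP from Rap1B seen as fluorescence loss; nearly all actives have a fitted effect of over 75% in size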
[14] = target: Rap guanine nucleotide exchange factor 4 (Homo sapiens) (UniProt Q8WZA2); test: Confirmatory qHTS for agonist of cAMP-regulated guanine nucleotide exchange factor 4 (EPAC2) (AID 1645884); details: EPAC2 GEF activity, Rap1B-BODIPY-GDP fluorescence, percent relative to cAMP agonist control; series mostly up to 154 µM;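 also: nucleotide exchange releases bodipy-GDP from Rap1 and this lowers its fluorescence; % is scaled to controls: 0 for no effect and ±100 for the full control effect; nearly all actives have a fitted effect of over 65% in size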
[15] = target: Rap guanine nucleotide exchange factor 3 (Homo sapiens) (UniProt O95398); test: Counterscreen qHTS for antagonist of cAMP-regulated guanine nucleotide exchange factor 3 (EPAC1) (AID 1645888); details: Rap1B-BODIPY-GDP nucleotide exchange, fluorescence; series mostly up to 30.8 µM; also: % of control where 0% means no effect
Procedure, shortened: (§1)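 Rap1B–BODIPY-GDP (250 nM) with 50 uM GDP; compounds pin-transferred to 9.74 nM–152 uM final (activator) or from 7.32 nM upwards (inhibitor). Fluorescence Ex/Em 480/540 nm read at 5 and 30 min, then after adding cAMP or buffer, at room temperature.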

[16] = target: Rap guanine nucleotide exchange factor 3 (Homo sapiens) (UniProt O95398); test: Counterscreen qHTS for agonist of cAMP-regulated guanine nucleotide exchange factor 3 (EPAC1) (AID 1645889); details: EPAC1 Rap1B-BODIPY-GDP exchange, fluorescence; series mostly up to 154 µM; also: % of control where 0% means no effect; nearly all actives have a fitted effect of over 40% in size
Procedure, shortened: as §1

[17] = target: 3',5'-cyclic-AMP phosphodiesterase 4B (Homo sapiens) (UniProt Q07343); test: qHTS Assay for Inhibitors of PDE-IV (AID 607; active = well fitted activation curve with a large enough effect in the main read-out, with a control signal flat, not every such curve was filed as active; also: % of control where 0% means no effect); details: HEK293 ACTOne CNG channel cells, membrane potential fluorescence; series mostly up to 22.9 µM
3',5'-cyclic-AMP phosphodiesterase 4B (Homo sapiens), sequence (Q07343 whole entry, looked up): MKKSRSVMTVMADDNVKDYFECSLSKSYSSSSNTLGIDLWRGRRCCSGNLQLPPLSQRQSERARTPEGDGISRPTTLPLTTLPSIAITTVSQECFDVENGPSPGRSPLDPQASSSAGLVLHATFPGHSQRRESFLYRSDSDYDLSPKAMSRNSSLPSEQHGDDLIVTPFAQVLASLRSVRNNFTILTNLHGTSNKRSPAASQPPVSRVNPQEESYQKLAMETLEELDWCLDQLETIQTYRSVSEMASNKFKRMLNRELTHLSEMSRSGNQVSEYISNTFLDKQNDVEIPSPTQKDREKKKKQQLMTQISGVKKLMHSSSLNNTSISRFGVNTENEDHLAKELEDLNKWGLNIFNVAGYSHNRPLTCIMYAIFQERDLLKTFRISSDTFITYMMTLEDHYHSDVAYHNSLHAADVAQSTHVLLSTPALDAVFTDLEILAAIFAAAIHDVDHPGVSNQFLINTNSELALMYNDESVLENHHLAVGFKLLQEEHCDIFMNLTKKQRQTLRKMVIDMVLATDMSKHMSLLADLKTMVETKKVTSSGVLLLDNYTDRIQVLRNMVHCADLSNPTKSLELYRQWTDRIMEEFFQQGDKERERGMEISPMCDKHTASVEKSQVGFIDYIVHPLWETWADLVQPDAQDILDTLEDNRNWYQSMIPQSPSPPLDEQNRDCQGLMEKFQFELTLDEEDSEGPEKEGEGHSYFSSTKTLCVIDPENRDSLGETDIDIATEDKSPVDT
Procedure, shortened: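 Live HEK293 cells with a modified cyclic nucleotide-gated (CNG) channel report intracellular cAMP via membrane-potential dye fluorescence (ex 535/em 590 nm). Endogenous PDE-IV was targeted. Compounds were tested at up to 22.9 uM final; RO 20-1724 100 uM served as control.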

[18] = Cell Viability qHTS for small molecule stabilizers of the endoplasmic reticulum resident proteome (AID 1508629); details: cell viability counter-screen, 100 nM thapsigargin for final 4 h
[19] = target: Dual specificity protein kinase CLK4 (Homo sapiens) (UniProt Q9HAZ1); test: qHTS Assay for Inhibitors of CDC-like Kinase 4 (Kinase-Glo Assay) (AID 1770); details: recombinant Clk4, Kinase-Glo ATP depletion luminescence; series mostly up to 66.7 µM; also: % is scaled to controls: 0 for no effect and ±100 for the full control effect; nearly all actives have a fitted effect of over 65% in size
Dual specificity protein kinase CLK4 (Homo sapiens), sequence (Q9HAZ1 whole entry, looked up): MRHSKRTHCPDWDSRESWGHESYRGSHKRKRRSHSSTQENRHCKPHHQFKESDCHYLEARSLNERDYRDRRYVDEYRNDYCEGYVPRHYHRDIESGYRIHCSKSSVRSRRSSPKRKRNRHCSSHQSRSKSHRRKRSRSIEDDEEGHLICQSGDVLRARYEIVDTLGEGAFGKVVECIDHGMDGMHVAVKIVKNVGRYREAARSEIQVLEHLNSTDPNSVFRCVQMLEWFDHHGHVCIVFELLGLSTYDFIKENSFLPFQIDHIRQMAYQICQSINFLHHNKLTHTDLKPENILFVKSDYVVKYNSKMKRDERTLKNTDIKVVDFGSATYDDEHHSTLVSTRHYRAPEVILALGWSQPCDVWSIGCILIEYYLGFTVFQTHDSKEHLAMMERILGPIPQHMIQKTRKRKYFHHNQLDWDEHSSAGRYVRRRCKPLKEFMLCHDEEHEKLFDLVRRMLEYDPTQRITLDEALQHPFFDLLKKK
Procedure, shortened: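 Luminescent ATP-depletion read-out (Kinase-Glo) after 4.5 h room-temperature reaction of Clk4 (25 nM final) with RS peptide (100 uM) and ATP (1 uM), pH 7.5 Tris buffer with MgCl2 and DTT.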

[20] = target: Dual specificity protein kinase CLK4 (Homo sapiens) (UniProt Q9HAZ1); test: qHTS Assay for Inhibitors of CDC-like Kinase 4 (ADP-Glo Assay) (AID 1771); details: recombinant CLK4, ADP-Glo luminescence; series mostly up to 80 µM; also: % is scaled to controls: 0 for no effect and ±100 for the full control effect; nearly all actives have a fitted effect of over 70% in size
Procedure, shortened: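 Compounds are pin-transferred onto substrate mix (100 uM RS peptide, 1 uM ATP), then 25 nM Clk4 is added. After 1 hr at room temperature, ADP-Glo reagent runs 45 min, detection reagent 30 min, then luminescence is read.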

[21] = target: Dual specificity protein kinase CLK4 (Homo sapiens) (UniProt Q9HAZ1); test: qHTS Assay for Inhibitors of CDC-like Kinase 4 (ADP-FP Assay) (AID 1795); details: Transcreener ADP fluorescence polarization; series mostly up to 50 µM;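 also: recombinant human CLK4 phosphorylating RS repeat peptide at 1 µM ATP; % is scaled to controls: 0 for no effect and ±100 for the full control effect; nearly all actives have a fitted effect of over 60% in size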
Procedure, shortened: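 Kinase activity was measured as ADP production using Transcreener orange tracer (4 nM) and ADP antibody (1 ug/mL) fluorescence polarization, with ADP calculated from a calibration curve. The 1 h reaction contained 6.25 nM Clk4, 1 uM ATP and 100 uM RS peptide at pH 7.5 with Mg2+.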

[22] = target: Ubiquitin carboxyl-terminal hydrolase 1 (Homo sapiens) (UniProt O94782); test: Inhibitors of USP1/UAF1: Pilot qHTS (AID 504865); details: purified USP1/UAF1, Ub-rhodamine cleavage fluorescence; series mostly up to 54.9 µM;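 also: rhodamine fluorescence freed from ubiquitin-rhodamine substrate followed over time; top concentration of the series differs between compounds; % is scaled to controls: 0 for no effect and ±100 for the full control effect; nearly all actives have a fitted effect of over 35% in size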
Procedure, shortened: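 Deubiquitinase activity followed as kinetic rhodamine fluorescence release from 150 nM Ub-Rho. 1 nM USP1/UAF1 with compound, after 15 min room-temperature preincubation, in HEPES pH 7.8 buffer containing TCEP, EDTA, BSA and Tween-20.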

[23] = qHTS Assay for Identification of Small Molecule Agonists for Hypoxia Response Element Signaling Pathway (AID 914; active = well fitted activation curve with a large enough effect in the signal ratio, with a control signal flat, not every such curve was filed as active; the % refers to the signal ratio; also: potency is read from the fitted curve at half-maximal effect); details: ME-180 (cervical carcinoma) HRE-bla reporter, beta-lactamase ratio, CoCl2, 17 h; activation: stronger effect = higher value
Procedure, shortened: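 Compounds in a titration series were added to ME-180 reporter cells alongside an EC50 level of CoCl2. After 17 hours, beta-lactamase activity was read as the 460nm/530nm emission ratio of CCF4, giving AC50 values.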

[24] = qHTS Assay for Lipid Storage Modulators (AID 1519; calls by dose curve); details: Drosophila S3 cells, BODIPY lipid droplet/cell ratio, laser cytometry, cells loaded with oleic acid
Procedure, shortened: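 Cells seeded at 5,000 per well were treated with compounds over a concentration series and loaded with oleic acid (400 uM, as added). Lipid droplet fluorescence (488 nm excitation, 500-530 nm channel) was read by laser-scanning cytometry and normalized to 20 uM Triacsin C.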

COc1ccc(-n2c(=O)c(C)nc3cnc(N4CCNCC4)nc32)cc1
inactive: Potency [1] > 11.4 µM | activity change, negative = inhibition [2] -6.88% | activity change, negative = inhibition [4] -7.6% | activity, negative = inhibition [5] 7.09% | Potency [6] > 9.22 µM | Potency [7] > 46 µM | outcome [8] | Potency [9] | Potency [10]
active: Potency [3] 15.8 µM

Cc1ccc(P(=O)(CSC(=N)N)c2ccc(C)cc2)cc1
inactive: Potency [11] | Potency [12] | outcome [13] | activation [14] -5.01% [at 17.1 µM] | outcome [15] | activation [16] -0.0561% [at 30.8 µM]

O=C(Nc1cccc(F)c1)N1CCCC2(CCNCC2)C1
inactive: Potency [1] > 11.4 µM | activity change, negative = inhibition [2] -6.17% | Potency [3] | activity change, negative = inhibition [4] 12.2% | activity, negative = inhibition [5] -5.47% | Potency [7] > 46 µM | outcome [8] | Potency [17] | Potency [9] | Potency [10] | max response [18] 8.67%

COCCn1c(=O)c(-c2ccccc2)nc2cnc(Oc3ccc(OC)cc3)nc21
active: Potency [3] 1.26 µM | Potency [11] 39.8 µM
inactive: Potency [1] > 11.4 µM | activity change, negative = inhibition [2] -27.8% | activity, negative = inhibition [5] -10.2% | Potency [6] > 9.22 µM | Potency [7] > 46 µM | outcome [8] | Potency [9] | Potency [19] | Potency [20] | Potency [21] | Potency [22] | max response [18] 4.93%

COCCn1c(=O)c(-c2ccccc2)nc2cnc(N3CCNCC3)nc21
active: Potency [23] 3.16 µM
inactive: Potency [1] > 11.4 µM | Potency [6] > 9.22 µM | Potency [7] > 46 µM | outcome [8] | Potency [17] | Potency [10]

COc1ccc(Oc2ncc3nc(-c4ccccc4)c(=O)n(C4CC4)c3n2)cc1
inactive: Potency [1] > 11.4 µM | activity change, negative = inhibition [2] -15.8% | activity, negative = inhibition [5] -1.16% | Potency [6] > 9.22 µM | Potency [7] > 46 µM | outcome [8] | Potency [17] | Potency [10] | max response [18] 12.6%

COCCn1c(=O)c(-c2ccc(Cl)cc2)nc2cnc(OCc3ccccc3)nc21
-15.5%: max response ([24]; measured here: lipid channel max response)
inactive: Potency [1] > 11.4 µM | activity change, negative = inhibition [2] -14.1% | activity change, negative = inhibition [4] 1.06% | activity, negative = inhibition [5] -2.08% | Potency [6] > 9.22 µM | Potency [7] > 46 µM | outcome [8] | activity change, negative = inhibition ([24]; at 57.5 µM (top of the series)) -8.74% | Potency [19] | Potency [20] | Potency [22] | Potency [10]
-2.09%: max response ([24]; measured here: cell count channel max response)

C=C1CCC[C@]2(C)C[C@H]3OC(=O)[C@H](CNCCc4ccccc4OC)C3CC12 (stereo partly drawn)
inactive: Potency [11] | max response [18] -12.1%
